# Assay results published in ChEMBL document CHEMBL3988442, “University of Dundee, Small-Polar-MMV Screening Library” (2021).
# For some assays here: Potency and affinity values are given separately.
# Columns and labels:
# Parameters in all cases: scale not given: direction of the effect not stated beside the values
# [1] = target: Protein translocase subunit SecA (Escherichia coli (strain K12)) (UniProt P10408); test: Assay to Identify E. coli SecA ATPase Inhibitors; type: functional; conditions: 30 µM
# [2] = target: T1, Ubiquitin-activating enzyme e1, putative (Leishmania donovani (strain BPK282A1)) (UniProt E9BSI1); test: Leishmania donovani Ubiquitin Activating Enzyme (LdE1); type: functional; conditions: 30 µM
# T1 sequence (whole entry): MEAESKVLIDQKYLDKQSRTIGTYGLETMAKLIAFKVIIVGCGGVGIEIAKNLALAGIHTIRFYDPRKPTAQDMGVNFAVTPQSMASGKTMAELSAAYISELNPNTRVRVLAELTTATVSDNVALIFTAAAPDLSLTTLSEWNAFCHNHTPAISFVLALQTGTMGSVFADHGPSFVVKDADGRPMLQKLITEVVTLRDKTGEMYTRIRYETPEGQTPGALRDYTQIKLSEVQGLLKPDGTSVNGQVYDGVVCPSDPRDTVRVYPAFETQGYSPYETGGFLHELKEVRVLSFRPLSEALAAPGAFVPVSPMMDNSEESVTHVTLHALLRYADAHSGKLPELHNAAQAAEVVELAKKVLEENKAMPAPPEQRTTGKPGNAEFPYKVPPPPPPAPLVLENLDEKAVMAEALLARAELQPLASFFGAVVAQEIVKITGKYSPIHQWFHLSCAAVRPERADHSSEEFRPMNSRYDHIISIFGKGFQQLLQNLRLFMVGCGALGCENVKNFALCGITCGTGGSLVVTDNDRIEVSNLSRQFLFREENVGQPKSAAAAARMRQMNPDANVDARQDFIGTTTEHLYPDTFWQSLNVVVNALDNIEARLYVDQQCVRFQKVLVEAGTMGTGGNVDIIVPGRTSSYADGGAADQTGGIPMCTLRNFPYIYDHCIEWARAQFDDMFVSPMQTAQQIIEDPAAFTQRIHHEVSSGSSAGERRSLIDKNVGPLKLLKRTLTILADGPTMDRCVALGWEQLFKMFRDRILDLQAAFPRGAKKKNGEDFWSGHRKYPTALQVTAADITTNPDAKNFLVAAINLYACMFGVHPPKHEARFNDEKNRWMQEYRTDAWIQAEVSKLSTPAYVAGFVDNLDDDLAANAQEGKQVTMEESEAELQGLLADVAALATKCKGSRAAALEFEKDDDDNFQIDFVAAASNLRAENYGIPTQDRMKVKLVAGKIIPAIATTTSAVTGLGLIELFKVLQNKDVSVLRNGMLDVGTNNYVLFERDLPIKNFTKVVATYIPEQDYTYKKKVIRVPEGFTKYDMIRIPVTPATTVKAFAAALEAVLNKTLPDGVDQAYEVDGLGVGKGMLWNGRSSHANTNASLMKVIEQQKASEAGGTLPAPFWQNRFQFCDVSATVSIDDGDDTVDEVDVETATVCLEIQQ
# [3] = target: AMP-activated protein kinase, AMPK (Homo sapiens) (UniProt P54646+O43741+P54619+Q9UGJ0+Q9Y478+Q13131+Q9UGI9); test: AMP-dependent Kinase enzyme assay. An in vitro enzyme assay that detects ADP turnover that is directly proportional to AMPK activity. This uses naive AMPK that is activated during the assay with MK-8722; type: functional; conditions: 30 µM
# [4] = target: Sialic acid-binding Ig-like lectin 9 (Homo sapiens) (UniProt Q9Y336); test: Hs-Siglec9 ALPHAscreen SOP 20170721; conditions: 10 µM
# Trypanosoma cruzi = test: Trypanosoma cruzi phosphomannomutase and mannose-1-phosphate guanylyltransferase assay; type: functional; conditions: 10 µM
# [5] = target: T2, Arginase-2, mitochondrial (Homo sapiens) (UniProt P78540); test: in vitro enzyme assay to detect the production of urea directly proportional to the activity of Arginase II; type: functional; conditions: 33.3 µM; note: in the data most compounds retested in dose-response had high values
# T2 sequence (whole entry): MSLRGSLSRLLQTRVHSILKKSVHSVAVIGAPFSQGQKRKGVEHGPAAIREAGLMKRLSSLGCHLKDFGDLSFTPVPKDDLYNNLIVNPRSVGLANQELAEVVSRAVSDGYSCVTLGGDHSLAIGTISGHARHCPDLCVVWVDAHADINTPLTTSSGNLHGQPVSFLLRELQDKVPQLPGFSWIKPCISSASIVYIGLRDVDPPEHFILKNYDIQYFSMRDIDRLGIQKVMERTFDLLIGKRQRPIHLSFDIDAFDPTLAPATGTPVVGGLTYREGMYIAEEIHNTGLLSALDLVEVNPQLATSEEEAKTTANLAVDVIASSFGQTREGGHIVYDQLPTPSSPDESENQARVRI
# [6] = target: T3, Proteasome subunit beta (Trypanosoma cruzi) (UniProt O96673); test: Trypanosoma cruzi proteasome chymotrypsin-like activity (TcProtChymo) assay.; note: in the data most compounds retested in dose-response had high values; type: functional; conditions: 9.37 µM
# T3 sequence (whole entry): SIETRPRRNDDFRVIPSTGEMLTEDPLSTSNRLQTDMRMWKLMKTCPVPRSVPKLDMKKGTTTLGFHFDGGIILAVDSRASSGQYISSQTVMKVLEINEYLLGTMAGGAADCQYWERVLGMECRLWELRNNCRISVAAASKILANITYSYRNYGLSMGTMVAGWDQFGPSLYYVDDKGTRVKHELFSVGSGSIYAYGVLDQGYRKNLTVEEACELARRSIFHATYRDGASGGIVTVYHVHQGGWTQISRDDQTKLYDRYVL
# Homo sapiens = species on record: Homo sapiens; test: To identify inhibition of the IFN signalling (Jak-Stat) pathway via expression of an eGFP reporter gene under the control of an IFN-stimulated response element (ISRE) containing MxA promoter.; type: functional; conditions: 30 µM
# [7] = target: T4, Tyrosyl-tRNA synthetase, putative (Trypanosoma cruzi (strain CL Brener)) (UniProt Q4DSP6); test: Trypanosoma cruzi tyrosyl tRNA synthetase (TcYRS) _High Tyrosine SOP; type: functional; conditions: 30 µM; note: in the data most compounds retested in dose-response had high values
# T4 sequence (whole entry): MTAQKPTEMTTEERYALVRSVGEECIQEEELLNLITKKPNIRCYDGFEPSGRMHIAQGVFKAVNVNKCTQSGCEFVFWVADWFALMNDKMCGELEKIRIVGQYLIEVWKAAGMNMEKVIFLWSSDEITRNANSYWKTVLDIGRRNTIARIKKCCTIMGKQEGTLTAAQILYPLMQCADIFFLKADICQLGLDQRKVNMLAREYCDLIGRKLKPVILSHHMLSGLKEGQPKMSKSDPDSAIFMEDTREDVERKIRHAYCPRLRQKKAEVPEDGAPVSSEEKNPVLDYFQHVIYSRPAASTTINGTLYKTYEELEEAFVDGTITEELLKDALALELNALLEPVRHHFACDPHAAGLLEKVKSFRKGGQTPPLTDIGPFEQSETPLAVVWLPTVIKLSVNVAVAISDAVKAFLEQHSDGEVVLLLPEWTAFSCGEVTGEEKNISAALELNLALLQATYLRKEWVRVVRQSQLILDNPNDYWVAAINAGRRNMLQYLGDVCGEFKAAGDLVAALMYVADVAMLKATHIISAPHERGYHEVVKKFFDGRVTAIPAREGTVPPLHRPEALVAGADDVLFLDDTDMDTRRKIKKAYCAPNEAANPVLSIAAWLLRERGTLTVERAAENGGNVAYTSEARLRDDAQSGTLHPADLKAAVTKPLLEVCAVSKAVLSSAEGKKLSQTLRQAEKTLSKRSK
# [8] = target: T4, Tyrosyl-tRNA synthetase, putative (Trypanosoma cruzi (strain CL Brener)); test: Trypanosoma cruzi tyrosyl tRNA synthetase (TcYRS) SOP; type: functional; conditions: 30 µM
# [9] = target: Chromo domain-containing protein 1 (Saccharomyces cerevisiae (strain ATCC 204508 / S288c) (Baker's yeast)) (UniProt P32657); test: ScCHD-1 Enzyme Inhibition Assay; type: functional; conditions: 30 µM; note: in the data most compounds retested in dose-response had high values
# Chromo domain-containing protein 1 (Saccharomyces cerevisiae (strain ATCC 204508 / S288c) (Baker's yeast)), sequence (P32657 whole entry, the tested form may be a part): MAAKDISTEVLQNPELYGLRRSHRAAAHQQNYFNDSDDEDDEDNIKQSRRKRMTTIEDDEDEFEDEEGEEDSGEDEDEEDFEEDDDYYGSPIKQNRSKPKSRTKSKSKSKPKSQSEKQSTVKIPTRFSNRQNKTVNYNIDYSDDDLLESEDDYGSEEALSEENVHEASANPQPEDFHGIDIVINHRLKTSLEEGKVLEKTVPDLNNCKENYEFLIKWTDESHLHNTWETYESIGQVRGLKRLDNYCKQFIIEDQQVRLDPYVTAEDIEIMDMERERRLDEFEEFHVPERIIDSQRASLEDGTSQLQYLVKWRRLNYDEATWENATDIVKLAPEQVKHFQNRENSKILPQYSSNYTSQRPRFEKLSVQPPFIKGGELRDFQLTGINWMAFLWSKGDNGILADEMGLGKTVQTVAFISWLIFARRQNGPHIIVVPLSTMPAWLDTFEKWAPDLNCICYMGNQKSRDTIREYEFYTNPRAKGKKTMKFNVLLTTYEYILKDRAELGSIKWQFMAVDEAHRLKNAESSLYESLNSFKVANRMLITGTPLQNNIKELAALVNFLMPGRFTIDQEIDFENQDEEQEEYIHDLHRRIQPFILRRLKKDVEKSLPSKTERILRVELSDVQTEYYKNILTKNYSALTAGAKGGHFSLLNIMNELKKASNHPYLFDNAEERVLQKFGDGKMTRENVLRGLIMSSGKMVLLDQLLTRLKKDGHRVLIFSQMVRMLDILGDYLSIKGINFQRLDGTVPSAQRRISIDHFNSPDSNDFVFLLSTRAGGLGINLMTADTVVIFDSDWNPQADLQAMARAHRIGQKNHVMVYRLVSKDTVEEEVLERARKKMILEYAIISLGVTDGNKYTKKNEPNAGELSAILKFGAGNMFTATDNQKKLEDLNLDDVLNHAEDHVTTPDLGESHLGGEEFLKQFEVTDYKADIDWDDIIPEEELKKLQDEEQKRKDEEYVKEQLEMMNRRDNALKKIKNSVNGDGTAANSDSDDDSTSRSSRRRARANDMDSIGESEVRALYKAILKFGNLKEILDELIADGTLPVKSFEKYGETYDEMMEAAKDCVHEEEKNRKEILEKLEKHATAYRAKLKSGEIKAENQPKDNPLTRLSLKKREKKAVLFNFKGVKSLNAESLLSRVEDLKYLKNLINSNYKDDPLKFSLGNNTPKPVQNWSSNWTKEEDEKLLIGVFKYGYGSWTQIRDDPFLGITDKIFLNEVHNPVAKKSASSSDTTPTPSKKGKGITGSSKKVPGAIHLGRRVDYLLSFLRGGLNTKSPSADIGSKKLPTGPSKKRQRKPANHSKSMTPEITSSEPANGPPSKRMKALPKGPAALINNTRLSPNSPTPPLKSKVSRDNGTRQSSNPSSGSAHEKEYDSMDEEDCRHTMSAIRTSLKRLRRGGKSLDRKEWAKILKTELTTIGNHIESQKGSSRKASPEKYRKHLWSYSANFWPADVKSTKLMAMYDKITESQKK
# Protein translocase subunit SecA (Escherichia coli (strain K12)), sequence (P10408 whole entry): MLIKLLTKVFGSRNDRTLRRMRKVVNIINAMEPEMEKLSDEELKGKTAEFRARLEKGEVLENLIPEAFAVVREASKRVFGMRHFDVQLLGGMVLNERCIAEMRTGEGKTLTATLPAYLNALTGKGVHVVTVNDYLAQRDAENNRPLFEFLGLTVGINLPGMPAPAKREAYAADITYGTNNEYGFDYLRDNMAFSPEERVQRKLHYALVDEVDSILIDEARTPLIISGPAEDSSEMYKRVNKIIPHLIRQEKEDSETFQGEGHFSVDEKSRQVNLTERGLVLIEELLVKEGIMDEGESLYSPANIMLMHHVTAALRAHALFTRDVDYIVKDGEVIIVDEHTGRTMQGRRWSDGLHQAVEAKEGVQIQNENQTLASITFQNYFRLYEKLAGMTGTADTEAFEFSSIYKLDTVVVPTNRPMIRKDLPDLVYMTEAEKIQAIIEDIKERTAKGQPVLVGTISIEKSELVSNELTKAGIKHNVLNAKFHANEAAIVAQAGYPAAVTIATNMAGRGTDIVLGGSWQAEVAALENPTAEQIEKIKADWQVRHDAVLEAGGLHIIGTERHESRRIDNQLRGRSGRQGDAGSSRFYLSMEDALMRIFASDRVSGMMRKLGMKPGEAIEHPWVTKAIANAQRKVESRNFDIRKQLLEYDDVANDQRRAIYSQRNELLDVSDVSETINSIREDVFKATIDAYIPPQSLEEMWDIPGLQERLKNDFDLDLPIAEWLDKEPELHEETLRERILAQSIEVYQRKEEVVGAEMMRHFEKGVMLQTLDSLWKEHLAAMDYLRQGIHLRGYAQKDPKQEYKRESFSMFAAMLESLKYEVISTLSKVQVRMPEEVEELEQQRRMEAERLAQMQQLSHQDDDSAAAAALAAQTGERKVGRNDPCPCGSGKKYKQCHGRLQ
# Sialic acid-binding Ig-like lectin 9 (Homo sapiens), sequence (Q9Y336 whole entry): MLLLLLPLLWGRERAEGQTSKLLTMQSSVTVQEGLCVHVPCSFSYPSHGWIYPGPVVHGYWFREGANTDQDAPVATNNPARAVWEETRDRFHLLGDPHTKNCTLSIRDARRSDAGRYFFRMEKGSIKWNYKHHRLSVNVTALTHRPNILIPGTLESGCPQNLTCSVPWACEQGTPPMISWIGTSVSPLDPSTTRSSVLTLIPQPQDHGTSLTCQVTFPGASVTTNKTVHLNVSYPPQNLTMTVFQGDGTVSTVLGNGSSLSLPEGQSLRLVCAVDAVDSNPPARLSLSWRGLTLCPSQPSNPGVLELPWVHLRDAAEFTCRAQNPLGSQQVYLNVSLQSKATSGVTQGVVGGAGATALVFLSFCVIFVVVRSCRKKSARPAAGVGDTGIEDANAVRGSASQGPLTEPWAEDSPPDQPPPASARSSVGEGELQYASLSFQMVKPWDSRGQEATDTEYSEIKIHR
SMILES,Percent Effect [1] [%],Percent Effect [2] [%],Percent Effect [3] [%],Percent Effect [4] [%],Percent Effect (Trypanosoma cruzi) [%],Percent Effect [5] [%],Percent Effect [6] [%],Percent Effect (Homo sapiens) [%],Percent Effect [7] [%],Percent Effect [8] [%],Percent Effect [9] [%]
CCn1cnnc1CNC(=O)N1CCN(Cc2ccccc2)CC1,-4.19,26,-4.86,-6.22,6.95,-2.32,12.1,0.217,8.57,30.6,-22.4
O=C(Cn1nc(-c2cccs2)ccc1=O)N1CCCCCC1,-3.74,-1.33,5.86,8.95,1.77,-10.4,7.21,9,1.06,7.69,-3.49
CCOc1ccc(NC(=O)NCc2csc(NC)n2)cc1C,-1.88,10.8,-11.1,14.3,1.95,0.924,-1.26,19.8,12.9,23.2,-3.54
COCCN(Cc1ccc(F)cc1Cl)C(=O)c1ccc(=O)[nH]n1,-4.94,6.94,-10.2,29.6,4.37,6.18,10.3,-2.22,2.1,5.13,-5.81
COCC(=O)N1CCC[C@]2(C(=O)N(C)C)CN(c3ccccn3)C[C@@H]2C1,-2.73,5.33,-3.72,0.562,5.02,-50.4,16.2,-8.04,6.25,5,-8.42
COc1cccc2cc(CNC(=O)N3CCCC(O)C3)oc12 (configuration not stated),-6.3,-2.53,-3.54,1.57,8.59,-3.8,1.39,6.63,3.45,8.86,-5.74
Cc1cnn(CCNCc2nc(-c3ccccc3Cl)no2)c1,-4.16,10.5,0.118,-5.56,9.77,-4.98,16.5,12.2,5.39,17.1,-13.7
CC(NC(=O)N(C)Cc1ccc(Cl)s1)c1ccccn1 (configuration not stated),-2.39,13.9,9.06,-0.224,0.308,1.07,6.86,14.4,3.12,12.7,-14.9
Cc1nn(C(C)C)c(C)c1NC(=O)c1ccncc1,-2.46,16.4,-7.09,5.06,5.56,0.399,16.5,-7.45,10.4,11.1,-7.44
O=S(=O)(NC1=NCN(CCc2cccs2)CN1)c1ccc(F)cc1,1.07,4,3.26,4.09,-4.91,-7.57,14.1,-6.32,5.29,10.3,-10.7
COCCN(C)Cc1ccc(OC)c(OC(F)F)c1,-0.72,0,2.88,0.875,-20.8,6.9,0.499,-9.7,-1.07,-6.17,2.42
Cc1noc(C)c1CN1C(=O)[C@H]2CC[C@@H]1CN(Cc1cccnc1N)C2,0.397,1.39,15.3,-8.6,-8.46,3.53,23,31.8,0,-5.13,3.37
Cc1nn(C)c(N2CCOCC2)c1CNCc1ccnc(N(C)C)c1,-1.81,10.4,-5.9,-0.165,-2.64,0.21,10.6,25.3,3.81,14.1,-2.85
COc1cc(CN2CC[C@@]3(CCCO3)[C@@H](O)C2)ccc1F,-3.6,14.9,6.46,-2.68,2.96,0.696,3.74,-18.1,6.45,16.9,-12.2
COCCN(Cc1ccoc1)C(=O)c1ccccc1Cl,-4.82,0,0.957,-4.22,-4.24,-1.94,0.522,14.2,1.06,1.28,-1.4
Cc1cccc(-c2nc(CN3CCCCC3Cn3cncn3)no2)c1 (configuration not stated),-1.65,-5.26,5.98,4.13,3.19,3.45,2.34,-0.995,7.35,0,6.07
COc1cc(C)nc(N2CCN(C(=O)CCc3cscn3)CC2)n1,1.16,2.7,-1.3,0.273,-6.95,1.91,11.4,0.884,5.82,9.76,-3.75
CCc1nccc(CN2CCCC(c3nn(C)c(=O)n3CC)C2)n1 (configuration not stated),-3.27,8.11,-2.62,37.3,2.64,8.19,-1.63,2.84,4.3,13.6,-3.17
COCC1CN(C(=O)c2cccn2C)Cc2ncnn2C1 (configuration not stated),-5.41,5.2,0.668,11.3,9.34,4.14,8.32,9.25,-2.15,11.1,3.71
CC(Cn1ccnc1)NC(=O)C1(c2ccc(F)cc2)CC1 (configuration not stated),-2.91,17.7,-3.38,-4.39,2.93,-3.42,4.83,-2.07,1.48,16.5,-3.1
CC(C)c1n[nH]c(C2CN(Cc3nnc(C4CC4)o3)CCO2)n1 (configuration not stated),-2.46,0,9.78,-2.59,-3.87,-8.37,6.47,27.6,-5.42,-11.4,-1.54
CCc1nccn1C1CCCN(C(=O)CCCNc2ncccn2)C1 (configuration not stated),-4.28,3.8,4.55,1.92,-2.77,2.8,6,9.01,4.17,10.1,-14.2
